The structures appear in SMILES notation. Unmarked numbers belong to inactive results. For some of these results: Measured potencies and affinities stand elsewhere. Calls of active or inactive are those of the source. Unless noted, how the calls were made is not given here.

Assay [1] in a line: antimalarial activity against Dd2 strain (AID 2302;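 active means growth inhibition above 50% at the single 2 µM test dose, taken to imply half-maximal potency below 2 µM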;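 further: 0% = DMSO untreated growth and 100% = chloroquine plus artemisinin killed control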). Particulars: P. falciparum Dd2 in RBCs, LDH growth readout, 72 h; at 2 µM; active compounds read high.
A short description of assay [2]: HepG2 cytotoxicity, primary screen, cytotoxicity control for P. falciparum antimalarial project, cell-based, ATP luminescence (AID 2303;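 active means inhibition above 50%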;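 further: 0% = DMSO wells and 100% = digitonin-killed cells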). The note with it: HepG2 viability, 24-48 h, at 10 µM, active compounds read high.
The target in assay [3] is L-lactate dehydrogenase (Plasmodium falciparum (isolate CDC / Honduras)) (UniProt Q27743). The experiment in a line: PfLDH activity inhibition – cell lysate, 3D7 strain, counter-screen for P. falciparum growth inhibition project (AID 2304).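 Further: 0% = vehicle and 100% = reference inhibitor.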 The note with it: P. falciparum 3D7 crude extract, LDH APAD/NBT absorbance; at 2 µM; active compounds read high.
Assay [4] in a line: inhibition of 3D7 malaria parasite growth – strain 3D7 (AID 2306).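 Further: 0% = DMSO wells and 100% = chloroquine plus artemisinin control wells.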 The note with it: P. falciparum 3D7 erythrocytic growth, LDH absorbance, 72 h; at 2 µM; active compounds read high.
Assay [5] concerns the target Calcium-dependent protein kinase 1 (Plasmodium falciparum (isolate 3D7)) (UniProt P62344). The experiment in a line: PfCDPK1 kinase inhibitors, biochemical, TCAMS library (AID 1159585; cut-off not given, nearly all actives have IC50 up to about 0.98 µM;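 further: inhibitors leave more ATP so luminescence rises with inhibition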). Particulars: recombinant PfCDPK1, Kinase-Glo ATP depletion luminescence. (In general: Kinase-Glo reads ATP consumption through a luciferase reaction.)
The target in assay [6] is Plasmodium falciparum protein kinase 6 (PK6, PF3D7_1337100) (UniProt Q8IDW1). The experiment in a line: PfPK6 kinase inhibitors, biochemical, TCAMS library (AID 1159586). Particulars: recombinant PfPK6, Kinase-Glo ATP depletion luminescence.
Assay [7] addresses Protein kinase 7 (PK7), Plasmodium falciparum 3D7 (PF3D7_0213400) (UniProt Q7YTF7). The experiment in a line: inhibition of Plasmodium PK7 catalytic activity – biochemical, TCAMS antimalarial set, Kinase-Glo luminescence (AID 1159587). The note with it: recombinant PfPK7, Kinase-Glo ATP depletion luminescence.
The target of assay [8] is Calcium-dependent protein kinase 4 (Plasmodium falciparum (isolate 3D7)) (UniProt Q8IBS5). The experiment in a line: PfCDPK4 kinase inhibitors, biochemical, TCAMS library (AID 1159588; cut-off not given, nearly all actives have IC50 up to about 0.91 µM). Particulars: recombinant PfCDPK4, Kinase-Glo ATP depletion luminescence.
Chain of Calcium-dependent protein kinase 4 (Plasmodium falciparum (isolate 3D7)) (Q8IBS5 whole entry, looked up): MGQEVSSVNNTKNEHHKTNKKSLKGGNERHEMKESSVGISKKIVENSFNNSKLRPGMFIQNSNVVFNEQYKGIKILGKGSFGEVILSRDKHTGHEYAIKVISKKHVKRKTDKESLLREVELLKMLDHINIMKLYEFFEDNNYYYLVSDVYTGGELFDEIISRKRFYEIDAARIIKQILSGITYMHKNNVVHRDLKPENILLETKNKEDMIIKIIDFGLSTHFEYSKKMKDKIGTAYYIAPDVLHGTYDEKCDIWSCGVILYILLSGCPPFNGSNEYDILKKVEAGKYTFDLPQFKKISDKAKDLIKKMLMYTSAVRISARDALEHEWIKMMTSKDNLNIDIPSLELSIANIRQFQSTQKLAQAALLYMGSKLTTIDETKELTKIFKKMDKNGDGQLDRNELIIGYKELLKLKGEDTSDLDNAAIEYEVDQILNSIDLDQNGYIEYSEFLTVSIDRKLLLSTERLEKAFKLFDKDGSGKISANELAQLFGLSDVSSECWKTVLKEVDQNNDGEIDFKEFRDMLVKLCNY

Chain of L-lactate dehydrogenase (Plasmodium falciparum (isolate CDC / Honduras)) (Q27743 whole entry, looked up): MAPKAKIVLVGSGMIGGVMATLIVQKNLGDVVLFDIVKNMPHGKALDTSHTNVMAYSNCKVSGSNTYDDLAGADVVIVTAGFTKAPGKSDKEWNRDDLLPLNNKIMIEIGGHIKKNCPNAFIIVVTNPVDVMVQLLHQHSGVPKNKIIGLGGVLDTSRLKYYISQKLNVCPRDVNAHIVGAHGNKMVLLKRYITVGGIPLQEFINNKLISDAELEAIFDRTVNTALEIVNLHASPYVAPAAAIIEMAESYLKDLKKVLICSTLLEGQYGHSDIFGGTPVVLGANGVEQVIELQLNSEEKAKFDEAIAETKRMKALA
Chain of Protein kinase 7 (PK7), Plasmodium falciparum 3D7 (PF3D7_0213400) (Q7YTF7 1-343): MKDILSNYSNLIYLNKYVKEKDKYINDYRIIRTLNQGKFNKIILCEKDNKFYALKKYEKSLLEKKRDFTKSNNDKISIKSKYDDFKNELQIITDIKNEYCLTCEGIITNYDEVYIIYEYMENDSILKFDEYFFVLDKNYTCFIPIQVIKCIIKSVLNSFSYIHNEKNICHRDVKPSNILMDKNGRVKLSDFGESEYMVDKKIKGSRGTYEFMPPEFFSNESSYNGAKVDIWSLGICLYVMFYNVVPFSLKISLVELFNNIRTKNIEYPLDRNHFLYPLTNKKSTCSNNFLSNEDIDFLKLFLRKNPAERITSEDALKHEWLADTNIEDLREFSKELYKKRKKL
Chain of Calcium-dependent protein kinase 1 (Plasmodium falciparum (isolate 3D7)) (P62344 whole entry, looked up): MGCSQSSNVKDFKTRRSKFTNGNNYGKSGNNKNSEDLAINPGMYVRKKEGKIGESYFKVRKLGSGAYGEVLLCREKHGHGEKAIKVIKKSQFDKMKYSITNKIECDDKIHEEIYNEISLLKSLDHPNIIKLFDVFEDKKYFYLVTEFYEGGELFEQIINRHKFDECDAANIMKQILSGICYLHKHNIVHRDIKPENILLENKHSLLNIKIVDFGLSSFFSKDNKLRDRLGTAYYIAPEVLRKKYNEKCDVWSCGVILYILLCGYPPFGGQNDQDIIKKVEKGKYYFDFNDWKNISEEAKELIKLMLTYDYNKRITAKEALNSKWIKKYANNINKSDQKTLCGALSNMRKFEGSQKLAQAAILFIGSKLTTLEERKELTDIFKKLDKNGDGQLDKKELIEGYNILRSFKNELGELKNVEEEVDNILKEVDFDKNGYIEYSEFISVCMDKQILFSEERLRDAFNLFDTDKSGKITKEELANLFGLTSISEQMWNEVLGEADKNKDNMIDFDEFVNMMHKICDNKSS
Chain of Plasmodium falciparum protein kinase 6 (PK6, PF3D7_1337100) (Q8IDW1 1-305): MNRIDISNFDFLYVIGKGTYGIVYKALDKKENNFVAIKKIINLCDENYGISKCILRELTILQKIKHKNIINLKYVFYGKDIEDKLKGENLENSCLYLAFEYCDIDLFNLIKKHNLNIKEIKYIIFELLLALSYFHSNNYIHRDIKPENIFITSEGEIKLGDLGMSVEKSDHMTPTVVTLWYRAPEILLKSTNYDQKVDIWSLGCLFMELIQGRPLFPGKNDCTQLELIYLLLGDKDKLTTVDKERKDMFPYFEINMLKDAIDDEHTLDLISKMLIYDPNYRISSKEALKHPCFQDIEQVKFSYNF

Consider `CC(CCc1ccccc1)NCC(O)c1cccc([N+](=O)[O-])c1` (stereo not given), for which the results for the growth inhibition in assay [1] and in assay [4] were 98% (active) and 97% (active), respectively. For the same compound, the inhibition (usually the drop in the measured response relative to a control, in per cent) is -2% in assay [2] and 1% in assay [3]. For the same compound, the result in assay [5], in assay [6], in assay [7] and in assay [8] was inactive.
Take `Fc1ccc2nc(-c3ccc(-c4ccc(CN5CCCCC5)cc4)cc3)[nH]c2c1`: the results for the growth inhibition in assay [1] and in assay [4] were 100% (active) and 98% (active), respectively. Besides, the inhibition in assay [2] is 31%; in assay [3] it was -3%. Also, the result in assay [5], in assay [6], in assay [7] and in assay [8] was inactive.
Consider `NC(N)=NN=CC(=O)Nc1ccc(Cl)c(C(F)(F)F)c1`, for which the growth inhibition is 0% in assay [1] and 100% (active) in assay [4]. In addition, the figures for the inhibition in assay [2] and in assay [3] were -6% and 0%, respectively. Moreover, the result in assay [5], in assay [6], in assay [7] and in assay [8] was inactive.
Take `CCOC(=O)N1CCC(NC(=O)c2ccc(C(C)(C)C)cc2OC)CC1`: the figures for the growth inhibition in assay [1] and in assay [4] were -5% and 88% (active), respectively. Also, the values for the inhibition in assay [2] and in assay [3] were -7% and 0%, respectively. The outcome in assay [5], in assay [6], in assay [7] and in assay [8] was inactive.
Take `O=S(=O)(NCCN1CCCC1)c1ccc(-c2ccc(CNCc3ccccc3)cc2)s1`: the values for the growth inhibition in assay [1] and in assay [4] were 17% and 94% (active), respectively. The inhibition in assay [2] is 34%; in assay [3] it was -5%. The result in assay [5], in assay [6], in assay [7] and in assay [8] was inactive.
Take `OC[C@H]1CCCN1CC#Cc1cc2c(Nc3ccc(OCc4cccc(F)c4)c(Cl)c3)ncnc2s1`: the growth inhibition is 6% in assay [1] and 89% (active) in assay [4]. The inhibition in assay [2] was 13%; in assay [3], -2%. The result in assay [5], in assay [6], in assay [7] and in assay [8] was inactive.
Consider `COc1ccc2ncc(F)c(CCN3CC[C@@H](CNCc4nc5c(cc4C)SCC(=O)N5)C3)c2n1`, for which the results for the growth inhibition in assay [1] and in assay [4] were 42% and 91% (active), respectively. Besides, the inhibition in assay [2] was 14%; in assay [3], 1%. The result in assay [5], in assay [6], in assay [7] and in assay [8] was inactive.
As for `CC(C)N1CCN(c2ccc(OCCCN3CCN(c4cccc(Cl)c4Cl)CC3)c(C(F)(F)F)c2)CC1`, the figures for the growth inhibition in assay [1] and in assay [4] were 37% and 94% (active), respectively. The inhibition is 79% (active) in assay [2] and 0% in assay [3]. For the same compound, the result in assay [5], in assay [6], in assay [7] and in assay [8] was inactive.
Turning to `CC(=O)Nc1nc(C(=O)Nc2cccc(-c3ccc4c(cnn4CC4CC4)c3)c2)cs1`, the growth inhibition in assay [1] was 67% (active); in assay [4], 95% (active). Moreover, the inhibition is 16% in assay [2] and 2% in assay [3]. Also, the result in assay [5], in assay [6], in assay [7] and in assay [8] was inactive.
As for `CCCCCC(=O)NCC(NCCCNc1cc(=O)c2ccccc2[nH]1)c1cc(Br)cc(Br)c1` (stereo not given), the figures for the growth inhibition in assay [1] and in assay [4] were 66% (active) and 96% (active), respectively. In addition, the inhibition is -1% in assay [2] and -8% in assay [3]. For the same compound, the outcome in assay [5], in assay [6], in assay [7] and in assay [8] was inactive.
As to `O=S(=O)(NCCN1CCCC1)c1ccc(-c2ccc(CNCc3ccsc3)cc2)s1`, the values for the growth inhibition in assay [1] and in assay [4] were 40% and 99% (active), respectively. For the same compound, the inhibition was 31% in assay [2] and 7% in assay [3]. Besides, the result in assay [5], in assay [6], in assay [7] and in assay [8] was inactive.
As to `Cc1ccccc1C1CCN(c2ccc(C(=O)Nc3ccccc3)cn2)CC1`, the growth inhibition is 94% (active) in assay [1] and 95% (active) in assay [4]. For the same compound, the figures for the inhibition in assay [2] and in assay [3] were 53% (active) and -2%, respectively. Also, the result in assay [5], in assay [6], in assay [7] and in assay [8] was inactive.
On to `Oc1ccc(CC2CCCN(c3nc(NCCCOc4ccccc4-c4ccccc4)nc(N4CCNCC4)n3)C2)cc1` (stereo not given), for which the figures for the growth inhibition in assay [1] and in assay [4] were 77% (active) and 95% (active), respectively. Besides, the inhibition is 56% (active) in assay [2] and -4% in assay [3]. Further, the outcome in assay [5], in assay [6], in assay [7] and in assay [8] was inactive.
As for `COc1cccc(-c2csc(C(=O)NCC3CCN(Cc4ccc(C(C)C)cc4)C3)c2)c1` (stereo not given), the growth inhibition is 9% in assay [1] and 86% (active) in assay [4]. In addition, the inhibition was 35% in assay [2] and 0% in assay [3]. For the same compound, the outcome in assay [5], in assay [6], in assay [7] and in assay [8] was inactive.
Take `Cc1cc(NCCC(=O)NCc2cccc(F)c2)nc(NCCc2ccc(F)cc2)n1`: the growth inhibition in assay [1] is 2%; in assay [4], 89% (active). The inhibition in assay [2] was 0%; in assay [3], -1%. Also, the result in assay [5], in assay [6], in assay [7] and in assay [8] was inactive.
For `CCC[C@@H]([C@@H](CC1CCCCC1)C(=O)N[C@H](C(=O)Nc1nccs1)C(C)(C)SCCNC(=O)OCC)N(O)C=O`, the growth inhibition in assay [1] was 98% (active); in assay [4], 99% (active). In addition, the inhibition was 45% in assay [2] and 0% in assay [3]. The result in assay [5], in assay [6], in assay [7] and in assay [8] was inactive.
Consider `Cc1ccccc1Nc1cc(Nc2ccccc2C)c2ccccc2n1`, for which the results for the growth inhibition in assay [1] and in assay [4] were 93% (active) and 96% (active), respectively. Further, the values for the inhibition in assay [2] and in assay [3] were 28% and -1%, respectively. Besides, the result in assay [5], in assay [6], in assay [7] and in assay [8] was inactive.
For `CCCCNC(=O)[C@H](CC1CCCCC1)NC(=O)c1ccc(O)c(-c2cccc(C(F)(F)F)c2)c1`, the growth inhibition was 86% (active) in assay [1] and 98% (active) in assay [4]. For the same compound, the inhibition is -8% in assay [2] and 0% in assay [3]. Moreover, the result in assay [5], in assay [6], in assay [7] and in assay [8] was inactive.
Take `c1ccc2c(c1)CN(Cc1cc3ccccc3[nH]1)CC1(CCN(Cc3c[nH]c4cnccc34)CC1)O2`: the growth inhibition in assay [1] is 62% (active); in assay [4] it was 101% (active). Further, the inhibition in assay [2] was 27%; in assay [3], -3%. For the same compound, the outcome in assay [5], in assay [6], in assay [7] and in assay [8] was inactive.
Regarding `COc1ccc(CN(C)CCOc2ccc(NC(=O)c3cccc4c(=O)c5cc(SC)ccc5[nH]c34)cc2)cc1OC`, the values for the growth inhibition in assay [1] and in assay [4] were 98% (active) and 96% (active), respectively. Besides, the inhibition in assay [2] was 67% (active); in assay [3], 1%. Moreover, the result in assay [5], in assay [6], in assay [7] and in assay [8] was inactive.

Source of the values: PubChem BioAssay.
